Assays:
Details in all cases: concentration: 1 μM,replicates: in singlicate; n = 1
MLK1 = system: T1, MLK1
T1 construct: gene MAP3K9

MLK2 = system: MLK2
MLK3 = system: MLK3
MRCKA = system: MRCKA
MRCKB = system: T2, MRCKB
T2 construct: gene CDC42BPB

MST1R = system: MST1R
MST1 = system: T3, MST1
T3 construct: gene STK4

MST2 = system: T4, MST2
T4 construct: gene STK3

MST3 = system: T5, MST3
T5 construct: gene STK24

MST4 = system: MST4
MTOR = system: MTOR
MUSK = system: MUSK
MYLK2 = system: MYLK2
MYLK4 = system: MYLK4
MYLK = system: MYLK
MYO3A = system: MYO3A
MYO3B = system: MYO3B
NDR1 = system: T6, NDR1
T6 construct: gene STK38

NDR2 = system: NDR2
NEK10 = system: NEK10
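Further: KINOMEscan kinase panel screen.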

Structure (SMILES) | %Inh (MLK1) [%] | %Inh (MLK2) [%] | %Inh (MLK3) [%] | %Inh (MRCKA) [%] | %Inh (MRCKB) [%] | %Inh (MST1R) [%] | %Inh (MST1) [%] | %Inh (MST2) [%] | %Inh (MST3) [%] | %Inh (MST4) [%] | %Inh (MTOR) [%] | %Inh (MUSK) [%] | %Inh (MYLK2) [%] | %Inh (MYLK4) [%] | %Inh (MYLK) [%] | %Inh (MYO3A) [%] | %Inh (MYO3B) [%] | %Inh (NDR1) [%] | %Inh (NDR2) [%] | %Inh (NEK10) [%]
CC(C)Nc1cc(-c2ccc3c(N)n[nH]c3c2)nc(N)n1 [GSK2221681] | 10 | 0 | 9 | 0 | 0 | 13 | 0 | 0 | 0 | 0 | 9 | 0 | 23 | 37 | 18 | 0 | 0 | 10 | 0 | 13
CCN(CC)CCCCNc1ncc2cc(-c3c(Cl)cccc3Cl)c(NC(=O)NC(C)(C)C)nc2n1 | 0 | 40 | 4 | 0 | 0 | 10 | 40 | 31 | 74 | 86 | 39 | 10 | 12 | 43 | 4 | 4 | 23 | 11 | 0 | 29
C[C@H]1Oc2cc(cnc2N)-c2c(nn(C)c2C#N)CN(C)C(=O)c2ccc(F)cc21 | 13 | 0 | 23 | 0 | 16 | 0 | 19 | 19 | 4 | 0 | 0 | 11 | 18 | 10 | 10 | 10 | 17 | 31 | 25 | 19
O=C(NCCCN1CCOC1=O)c1cnc(NCc2cc(Cl)ccc2Cl)nc1NC1CCCC1 | 8 | 4 | 23 | 4 | 18 | 26 | 27 | 35 | 14 | 0 | 19 | 11 | 0 | 6 | 14 | 0 | 16 | 31 | 0 | 13
Cl.Cl.NC[C@H](CC1CCCCC1)NC(=O)c1cc(Br)c(-c2ccnc3[nH]ccc23)s1 [GSK1581427] | 0 | 0 | 0 | 86 | 99.4 | 11 | 0 | 0 | 0 | 10 | 6 | 3 | 19 | 99.7 | 40 | 0 | 0 | 95.1 | 82 | 0
CN(C)CC(O)COc1ccc(Nc2nccc(-c3cnn4nc(N5CCOCC5)ccc34)n2)cc1 (stereo not shown) [GW767488] | 0 | 18 | 18 | 0 | 3 | 16 | 0 | 0 | 0 | 46 | 6 | 0 | 38 | 46 | 48 | 33 | 0 | 49 | 0 | 80
Nc1nc(Nc2ccccc2)cc(-c2ccc3c(N)n[nH]c3c2)n1 [GSK2225749] | 0 | 14 | 0 | 0 | 1 | 0 | 7 | 5 | 5 | 0 | 13 | 4 | 51 | 16 | 0 | 0 | 0 | 0 | 0 | 0
CC(C)N1C(=O)Cc2cc(Nc3ncc(C(F)(F)F)c(NCc4cccc(S(C)(=O)=O)c4)n3)ccc21 | 99.7 | 90.2 | 98.8 | 0 | 0 | 0 | 0 | 35 | 23 | 0 | 0 | 15 | 0 | 0 | 10 | 0 | 3 | 35 | 0 | 0
Cl.Cl.NC[C@H](Cc1ccc(C(F)(F)F)cc1)NC(=O)c1cc(Br)c(-c2ccnc3[nH]ccc23)s1 [GSK1487252] | 4 | 0 | 0 | 43 | 97.7 | 44 | 0 | 0 | 13 | 17 | 11 | 0 | 25 | 45 | 55 | 2 | 9 | 93.3 | 41 | 16
Cc1occc1-c1nc(N)c(OC[C@@H](N)Cc2c[nH]c3ccccc23)cc1-c1cc2c(C)n[nH]c2cn1 [GSK1660450] | 29 | 0 | 22 | 78 | 97.6 | 0 | 96.8 | 78 | 91.2 | 94.9 | 15 | 9 | 29 | 9 | 37 | 69 | 28 | 11 | 0 | 6
Cl.Oc1cc(-c2nc(-c3ccccc3)[nH]c2-c2ccncc2)ccc1Cl [SB-386023] | 0 | 0 | 3 | 0 | 0 | 22 | 0 | 27 | 0 | 9 | 0 | 0 | 0 | 11 | 0 | 27 | 0 | 10 | 0 | 0
CCN(CC)CCOc1ccc(Nc2ncc3cc(-c4c(Cl)cccc4Cl)c(=O)n(C)c3n2)cc1 [SB-601273] | 87 | 71 | 75 | 83 | 76 | 93 | 57 | 58 | 80 | 83 | 43 | 51 | 98.4 | 26 | 29 | 61 | 38 | 32 | 71 | 12
C[C@@H]1CCN(C(=O)CC#N)C[C@@H]1N(C)c1ncnc2[nH]ccc12 | 0 | 0 | 3 | 0 | 0 | 0 | 3 | 0 | 100 | 0 | 51 | 11 | 6 | 4 | 0 | 8 | 0 | 0 | 12 | 0
COc1ccc(C[C@@H](CN)NC(=O)c2cc(Br)c(-c3ccnc4[nH]ccc34)s2)cc1.Cl.Cl [GSK1389063] | 13 | 0 | 0 | 89 | 99.4 | 40 | 0 | 34 | 0 | 54 | 17 | 20 | 52 | 98.5 | 99.6 | 10 | 0 | 96.8 | 78 | 23
Cc1ccc2c(-c3ccncc3)c(-c3ccc(F)cc3)nn2c1.Cl [GW461484] | 10 | 0 | 0 | 5 | 0 | 38 | 5 | 7 | 2 | 0 | 9 | 0 | 17 | 3 | 13 | 0 | 7 | 29 | 0 | 9
NC(=O)c1cc(-c2ccccc2)cc2c(C3CCNCC3)c[nH]c12 [GSK301362] | 9 | 12 | 0 | 18 | 13 | 40 | 43 | 86 | 0 | 0 | 3 | 21 | 40 | 99 | 15 | 0 | 0 | 0 | 0 | 24
CCn1c(-c2nonc2N)nc2c(C#CC(C)(C)O)nc(OCCN)cc21.Cl.Cl [GSK902056] | 0 | 0 | 0 | 3 | 0 | 43 | 0 | 0 | 0 | 0 | 13 | 20 | 33 | 6 | 4 | 0 | 0 | 31 | 16 | 6
Cc1cc(C(=O)Nc2ccc(Oc3ccc4nc(NC(=O)C5CC5)cn4n3)cc2)nn1-c1ccccc1 | 20 | 43 | 4 | 28 | 0 | 0 | 13 | 0 | 0 | 0 | 9 | 59 | 0 | 5 | 9 | 0 | 21 | 8 | 3 | 0
Cl.Cl.Nc1nc(-c2ccc3c(N)n[nH]c3c2)cc(N2CCCC(NC(=O)c3ccccc3)C2)n1 (stereo not shown) [GSK2286775] | 0 | 0 | 0 | 2 | 0 | 35 | 0 | 8 | 12 | 2 | 39 | 0 | 0 | 27 | 11 | 22 | 0 | 20 | 0 | 16
Cc1cc2cn[nH]c2cc1-c1cccc2c(N)c(C(N)=O)nnc12 | 18 | 0 | 30 | 24 | 0 | 11 | 90.2 | 88 | 11 | 69 | 3 | 0 | 0 | 10 | 71 | 14 | 0 | 85 | 0 | 86
CNC(=O)c1ccccc1Sc1ccc2c(/C=C/c3ccccn3)n[nH]c2c1 | 0 | 17 | 1 | 0 | 100 | 29 | 0 | 50 | 11 | 0 | 52 | 51 | 9 | 6 | 14 | 0 | 0 | 9 | 0 | 18
C[C@@H](Oc1cc(-c2cnn(C3CCNCC3)c2)cnc1N)c1c(Cl)ccc(F)c1Cl | 0 | 0 | 0 | 0 | 10 |  | 56 | 0 |  | 0 | 2 | 75 | 20 | 30 | 21 | 0 | 0 | 19 | 6 | 60
O=C(NCCNc1ccnc(NCc2ccc(F)cc2)n1)c1cc2ccccc2s1 [GSK1379944] | 5 | 0 | 0 | 10 | 69 | 4 | 0 | 0 | 1 | 0 | 1 | 5 | 0 | 1 | 14 | 0 | 0 | 0 | 0 | 0
Cc1ccc(-n2nc(C(C)(C)C)cc2NC(=O)Nc2ccc(OCCN3CCOCC3)c3ccccc23)cc1 [GW839464] | 6 | 22 | 1 | 8 | 49 | 0 | 0 | 33 | 11 | 0 | 19 | 0 | 0 | 0 | 3 | 0 | 15 | 5 | 2 | 0
Cc1n[nH]c2ccc(-c3cc(OC[C@@H](N)Cc4ccccc4)cnc3-c3ccoc3)cc12.O=C(O)C(F)(F)F.O=C(O)C(F)(F)F [GSK507358] | 0 | 0 | 0 | 28 | 15 | 33 | 2 | 33 | 17 | 65 | 1 | 6 | 25 | 15 | 14 | 80 | 28 | 14 | 16 | 5
C=CC(=O)Nc1cc2c(Nc3ccc(F)c(Cl)c3)ncnc2cc1OCCCN1CCOCC1 [GW781483] | 0 | 0 | 3 | 0 | 11 | 10 | 1 | 0 | 33 | 0 | 15 | 0 | 0 | 18 | 0 | 0 | 3 | 4 | 1 | 17
CN(C)CCOc1ccc(-c2cc(-c3c[nH]nc3-c3ccccn3)ccn2)cc1 [GW835314] | 14 | 6 | 19 | 0 | 0 | 0 | 25 | 0 | 6 | 24 | 0 | 9 | 0 | 0 | 15 | 0 | 30 | 14 | 0 | 0

— paper PMC5540273 (PLoS ONE, 2017)
